Tests used:
[1] = tested on: Vero E6 infected with SARS-CoV-2; assay: morphology score (similarity to uninfected cells); higher = more like uninfected cells; details: 24 h
[2] = tested on: Vero E6 infected with SARS-CoV-2; assay: SARS-CoV-2 infection rate relative to infected DMSO; higher = more infection, active = 60 or less; details: 24 h

Compound	morphology score [1]	SARS-CoV-2 infection rate [2]
Cc1nnc(C(=O)NC(C)(C)c2nc(C(=O)NCc3ccc(F)cc3)c(O)c(=O)n2C)o1 [raltegravir] (10 µM)	0.324	110% (inactive)
CCOc1ccc(Cc2nccc3cc(OCC)c(OCC)cc23)cc1OCC [ethaverine] (10 µM)	0.2	100% (inactive)
OB1OCc2cc(F)ccc21 [tavaborole] (10 µM)	0.00492	108% (inactive)
CSc1ccc([C@H]2CN3CCC[C@H]3c3ccccc32)cc1 (racemic) (10 µM)	0.328	86.5% (inactive)
c1cc2c(c(N3CCNCC3)c1)OCCO2 [eltoprazine] (10 µM)	0.0367	94.5% (inactive)
CC(C)(C)[C@]1(O)CC2OC(=O)CC23C(=O)OC2OC(=O)[C@H](O)C231 (some centres undefined) [bilobalide] (10 µM)	0.0342	110% (inactive)
C#CCN(C)Cc1ccccc1 [pargyline] (10 µM)	0.0803	108% (inactive)
CN1CC[C@@H](NC(=O)Nc2ccc(C#N)cc2)C[C@@H]1c1nc2ccccc2[nH]1 [glasdegib] (10 µM)	0.066	100% (inactive)
C=C1CCN([C@H](C)[C@](O)(Cn2cncn2)c2ccc(F)cc2F)CC1 [efinaconazole] (10 µM)	0.162	92% (inactive)
C/C(=N\c1ccccc1N)c1c(C)cc(=O)n(O)c1O (10 µM)	-0.169	107% (inactive)
O=C(O)/C=C/CO [trans-4-hydroxycrotonic-acid] (10 µM)	0.0958	90.5% (inactive)
C=CCN1CC[C@]23CCCC[C@H]2[C@H]1Cc1ccc(O)cc13 [levallorphan] (10 µM)	-0.0532	114% (inactive)
COc1cc(C[C@H]2c3cc(OC)c(OC)cc3CCN2C)c(Oc2cc3c(cc2OC)-c2c(OC)c(OC)cc4c2[C@H](C3)N(C)CC4)cc1OC [thaliblastine] (10 µM)	0.443	30.5% (active)
CC(C)(C)S(=O)(=O)N[C@H]1CC[C@H](C(=O)Nc2ccc(C(F)(F)F)cn2)CC1 [velneperit] (10 µM)	-0.0103	115% (inactive)
CNc1ccc([N+](=O)[O-])cc1-n1cnc(-c2ccc(C(F)(F)F)cc2)c1 (10 µM)	0.117	97% (inactive)
CCCCCOC(=O)Nc1nc(=O)n([C@@H]2O[C@H](C)[C@@H](O)[C@H]2O)cc1F [capecitabine] (10 µM)	-0.208	114% (inactive)
CCC1(c2c[nH]cn2)Cc2ccccc2C1 [atipamezole] (10 µM)	-0.114	112% (inactive)
COc1ccc(NS(=O)(=O)c2ccc(I)cc2)cc1N1CCN(C)CC1 (10 µM)	0.195	98.5% (inactive)
CC1=C(/C=C/C(C)=C/C=C/C(C)=C/C=C/C=C(C)/C=C/C=C(C)/C=C/C2=C(C)CCCC2(C)C)C(C)(C)CCC1 [beta-carotene] (10 µM)	0.0662	112% (inactive)
C=CC[C@]1(O)CC[C@H]2[C@@H]3CCC4=CC(=O)CCC4=C3C=C[C@@]21C [altrenogest] (10 µM)	0.0206	105% (inactive)
Nc1ncnc2c1C(=O)N(c1ccc([C@H]3CC[C@H](CC(=O)O)CC3)cc1)CCO2 (10 µM)	0.118	92.5% (inactive)
Cc1cccc(C)c1NC(=O)CN1CCCC1=O [nefiracetam] (10 µM)	0.0495	113% (inactive)

Source: the supplement of paper PMC13380429
